# Screening data from PubChem.
# Hits are enriched below; roughly 21% of the tested compounds scored in any of these assays.
# Shiga toxin inh = inhibitors of Shiga toxin in Vero cells; Vero cells, Shiga toxin protein synthesis inhibition reporter; AID 2315; inhibition, % at 38.7 µM; actives 9.2% (n = 290,000); in the data active = inhibition mostly above about 28%, no sharp cut-off; inactive = mostly below about 43%
# HCV inh = HCV inhibition. Huh7.5.1 HCVcc-Cre infection, luciferase reporter, 44 h. Potency, µM (doses to about 41.8 µM), hits mostly inhibitors. actives 3.4% (n = 340,000). AID 651820
#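 HCVcc-Cre virus at an moi near 0.5 was added right after compound to cells cultured 4 h from seeding (1,000 cells/well). Luciferase activity was determined 44 h later, 15 min after substrate addition at RT.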
# Pf growth 48h = P. falciparum growth inhibition at 48 hours (one generation); P. falciparum luciferase growth in erythrocytes, 48 h; Potency, µM (series often up to 28.7 µM), most hits filed as inhibitors; AID 504832; actives 5.9% (n = 310,000)
#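 Luciferase-expressing parasites in RBCs, 2% Hct / 0.1% parasitemia final; RPMI 1640 + 0.5% Albumax; 37 C, 5% CO2, one generation; luminescence read-out, lower signal = inhibition.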
# Pf growth 96h = inhibits malaria parasite growth, 96 h; AID 504834; P. falciparum luciferase reporter growth, 96 h; Potency, µM (doses to about 28.7 µM), usual class: inhibitors; actives 6.9% (n = 320,000)
#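 Luminescence readout: decreased luciferase signal marks inhibited growth of reporter-expressing P. falciparum in infected red cells (2% hematocrit, 0.05% parasitemia final), exposed to compound two generations (96 h, 37 C, 5% CO2).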
# Cycloheximide cs = counter-screen for Shiga toxin inhibitors: cycloheximide protein synthesis inhibition. cell reporter, cycloheximide protein synthesis inhibition counterscreen. AID 2314. max response, %. actives 12% (n = 300,000); in the data active = max response mostly above about 13%, no sharp cut-off; inactive = mostly below about 14%; also: read at 38.3 µM for the half of the compounds with a filed dose
# HCMV inh = inhibitors of human cytomegalovirus; actives 4.5% (n = 410,000); activity change, negative = inhibition, % at 57.5 µM; HFF cells, HCMV-luciferase reporter, 72 h; hits give low values; in the data active = activity change below about -60%; inconclusive = no clear call, values can overlap the other calls; inactive = above about -39%
#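 Screen run at 2 compound doses on HFFs infected with reporter HCMV, MOI 1 PFU/cell. Luciferase activity from cell lysates at 72 h post infection gave inhibition relative to buffer-only and Salinomycin wells.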
# A number is an active result; – = inactive; ? = inconclusive; · = no result given; [ ] = dose if it differs, or a comment. Unless noted, calls follow the shape of the dose curve; as a rule, active = well fitted inhibition curve with a large enough effect; inconclusive = small, poorly fitted or top-dose-only effect, or another doubt; inactive = no such curve, though single readings can be large or run the other way.
SMILES,Shiga toxin inh,HCV inh,Pf growth 48h,Pf growth 96h,Cycloheximide cs,HCMV inh
Cc1cccc2nc(Cn3c(=O)n(-c4ccc(Cl)cc4)c(=O)c4c5c(sc43)CCC5)cc(=O)n12,·,·,·,·,·,–
CN1CCCC(C(=O)Nc2cccc(Cl)c2)CC1 (centres undefined),·,·,·,·,·,–
O=C(Cc1ccc(Cl)c(Cl)c1)NC1CCCCCC1,79,–,–,?,12,–
COc1ccc(CCN2C(=O)c3[nH]nc(-c4ccccc4O)c3C2c2ccccc2)cc1OC (centres undefined),–,11µM,9.3µM,8.3µM,–,?
Cc1ccc2nc(SCc3ccc([N+](=O)[O-])cc3)[nH]c2c1,73,?,?,–,40,–
COc1ccc(NC(=O)C(NC(=O)c2ccccc2)C(C)C)cc1 (centres undefined),–,–,·,–,–,–
CCN1CCN(Cc2nc3cc(NC(=O)c4cc(OC)c(OC)c(OC)c4)ccc3n2CC)CC1,·,·,·,·,·,–
CCCCN(Cc1ccccc1)S(=O)(=O)c1cc(Br)cc2c1N(C(C)=O)CC2,·,·,·,·,·,–
COc1ccc(OC)c(NC(=O)CN2C(=O)c3ccccc3S2(=O)=O)c1,–,–,–,–,–,–
CCOC(=O)c1c(C)n(CC(O)CN(CC)CC)c2cc(Br)c(OC)cc12 (centres undefined),–,?,?,14.7µM,–,–
O=[N+]([O-])c1ccccc1/C=N/N1CCN(c2ccncc2S(=O)(=O)N2CCCCC2)CC1,–,?,11.7µM,2.33µM,–,–
CCCCn1c(CCC)nc([N+](=O)[O-])c1Sc1ccc(Cl)cn1,–,–,10.4µM,14.7µM,–,-77.3
CCCCOc1ccc(S(=O)(=O)Nc2cccc(-c3ccc(N4CCOCC4)nn3)c2)cc1,·,·,·,·,·,–
Cc1ccc(N2CCN(c3ccc(NCc4nc5ccccc5n4C)cc3)CC2)cc1,–,?,13µM,5.2µM,–,–
Cc1ccc(C)c(NC(=O)Cn2c(=O)n(Cc3ccco3)c(=O)c3oc4ccccc4c32)c1,·,·,·,·,·,–
O=C(NC1CCCC1)c1c(O)nc2sccn2c1=O,·,–[8.37 µM],–,?,·,–
CCOc1ccccc1NC(=O)c1ccccc1-c1ccccc1,–,–,–,?,–,–
Cc1oc(C(C)(C)C)cc1-c1cc(NC(=O)c2ccc([N+](=O)[O-])cc2)n[nH]1,–,–,1.9µM,2.3µM,–,–
O=C(c1cccnc1)N1CC(=O)N2[C@@H](CO)[C@@H](c3ccc(Br)cc3)[C@@H]2C1,·,·,·,·,·,–
CSc1nn(Cc2ccccc2C)c(NC(C)=O)c1S(=O)(=O)c1ccc(C)cc1,·,·,·,·,·,–
CN(Cc1cccnc1)Cc1cn[nH]c1-c1ccc(-c2ccccc2)cc1,–,?,?,–,6.6,–
Cc1cc(-n2c(C)cc(C(=O)COc3ccc(F)c(F)c3)c2C)no1,·,10µM,–,–,·,·
CC(Oc1ccc(Cl)cc1Cl)C(=O)NNC(=O)c1ccncc1 (centres undefined),·,–,–,–,·,–
Cc1[nH]c2ccccc2c1C(=O)C(=O)NCC1CCCO1 (centres undefined),–,–,–,–,–,–
COC(=O)c1c(C)nc2nonc2c1N,–,–,–,–,–,–
SMILES,Shiga toxin inh,HCV inh,Pf growth 48h,Pf growth 96h,Cycloheximide cs,HCMV inh
CN(C(=O)Cn1cc(C(F)(F)F)ccc1=O)c1c(N)n(Cc2ccccc2)c(=O)[nH]c1=O,–,–,–,–,–,–
COc1cc2c(cc1OC)CN(Cc1cc(OC)c3c(c1)OCO3)CC2,–,–,?,?,–,–
CCCCn1c(C)cc2c(c1=O)[C@H]1O[C@](CCCCN3C(=O)c4ccccc4C3=O)(Cc3ccccc31)O2,–,·,?,?,–,·
COc1cc(OC)c(N(C)S(=O)(=O)c2cccc(C(=O)Nc3nc(C)cs3)c2)cc1Cl,·,?,13µM,?,·,–
CCOC(=O)c1cn(Cc2cccc(Cl)c2)nn1,–,–,–,–,–,–
Cc1ccc(NC(=O)C(=O)c2c[nH]c3ccccc23)cc1,47,–,–,–,33,–
C=CCn1c(SCC(=O)Nc2sccc2C(N)=O)nc2ccccc2c1=O,–,11.2µM,?,·,–,–
Cc1ccc(SCC(=O)Nc2ccc(-c3nnc(-c4ccco4)o3)cc2)cc1,43.2,11.2µM,?,–,16.2,–
CN(CC(=O)Nc1ccccc1C(F)(F)F)C(=O)COc1ccccc1Cc1ccccc1,·,–,?,?,·,–
CCN(C(=O)c1ccc(NC(=O)c2ccco2)cc1)c1ccccc1,–,–,?,9.3µM,–,–
Oc1ccc(Br)cc1-c1nc2cnccn2c1NC1CCCC1,–,11µM,2.6µM,–,–,?
CCn1cnc2sc(C(=O)Nc3ccc4c(c3)OCO4)c(C)c2c1=O,94,?,–,–,38,–
CC[C@@H](C)[C@@H](O)[C@H](C)C(=O)[C@H](C)/C=C(\C)C[C@H](C)[C@@H]1OC(=O)[C@H]1CC,–,·,·,·,–,·
Cc1cccc(C(=O)O/N=C(\N)c2ccc(Br)cc2)c1,–,–,·,?,56,–
CC(Nc1cc(N2CCN(S(C)(=O)=O)CC2)ccc1[N+](=O)[O-])c1ccccc1 (centres undefined),–,?,?,–,–,–
COc1ccc(/C=C/c2c(-c3cccc(C)c3)oc3ccc(N4CCOCC4)cc23)cc1,·,–,·,·,·,–
Cc1cccc(OCc2nc3c4c(ncn3n2)-c2ccccc2CC42CCCC2)c1,–,–,–,?,–,–
COc1ccc(-c2noc(N3CCCC(C(=O)Nc4ccc(F)cc4F)C3)n2)cc1 (centres undefined),23,?,–,9.3µM,14,–
O=C(Nc1cccc([N+](=O)[O-])c1)c1ccccc1,–,?,–,–,18,–
Cc1ccc(CNC(=O)c2cnn(-c3cccc(C)c3)c2C2CCN(C(=O)OC(C)(C)C)CC2)cc1,·,·,·,·,·,–
CC(C)CC(=O)Nc1ccc(-c2cn3ccsc3n2)cc1,32.6,?,–,13.1µM,18.5,–
CCOc1ccccc1NC(=S)NC(=O)C1CCCCC1,–,?,?,?,–,–
COc1ccc(C(=O)Oc2c(CN3CCOCC3)cc(Cl)c3cccnc23)cc1OC,·,–,·,·,·,–
COc1cc(/C=C2\SC(=O)NC2=O)ccc1Oc1ccc([N+](=O)[O-])cn1,–,–,–,–,–,-60
O=S(=O)(Nc1ccc2c(c1)OCO2)c1cccs1,–,?,–,?,–,–
O=C(C[C@@H]1C=C[C@@H](NC(=O)C2CC2)[C@@H](CO)O1)NCc1ccccc1Cl,·,·,·,·,·,-62
O=C(CSc1nc2ccc([N+](=O)[O-])cc2s1)NCC1CCCO1 (centres undefined),–,?,–,–,–,-71
Oc1c(/C=N/c2ncn[nH]2)ccc2ccccc12,66,–,–,–,27,–
O=C(NC(C(=O)c1ccccc1)N1CCCCCC1)c1ccco1 (centres undefined),–,–,–,?,–,–
CC(C)N1C(=O)S/C(=C/c2ccccc2OCc2ccc(C(=O)O)cc2)C1=O,32,–,–,–,–,–
